Results on 14 molecules are retold here after PubChem BioAssay (EPA / NIEHS).

As usually defined, the AC50 is the concentration at which the activity in the assay is half-maximal.

The target of test [1] is human Dual Specificity Protein Phosphatase 3 (DUSP3), DUSP3 (gene 1845) (UniProt P51452). Briefly: NVS_ENZ_hDUSP3: NovaScreen (NVS) Enzymatic Assay for human Dual Specificity Protein Phosphatase 3 (DUSP3) (AID 2283152).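 Also: phosphatase activity of recombinant human DUSP3 on a fluorogenic substrate without cells.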 The method, boiled down:
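Cell-free fluorescence-intensity enzyme activity assay with recombinant protein and substrate; loss of signal fitted relative to DMSO baseline. Primary screen in duplicate at 25 uM, actives then run in concentration series; measured 0 h after dosing.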

In test [2] the target is human AKT serine/threonine Kinase 2 (AKT2), AKT2 (gene 208) (UniProt P31751). Briefly: NVS_ENZ_hAKT2: NovaScreen (NVS) Enzymatic Assay for human AKT serine/threonine Kinase 2 (AKT2) (AID 2283141). The gist of the method:
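Cell-free fluorescence/electrophoretic mobility shift readout of recombinant human AKT2 activity, 1 h after chemical dosing. Duplicate primary screen at 25 uM, then singleton concentration-response up to 50 uM; loss of signal versus DMSO baseline.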

Test [3] concerns the target human Caspase 5 (CASP5), CASP5 (gene 838) (UniProt P51878). Briefly: NVS_ENZ_hCASP5: NovaScreen (NVS) Enzymatic Assay for human Caspase 5 (CASP5) (AID 2283137). The method, boiled down:
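Loss of fluorescent signal versus DMSO scored for E. coli-derived human CASP5 cleaving a fluorescent substrate, 2 h post-dosing; compounds first tested at 25 uM in duplicate, hits rerun in concentration series with 50 uM top concentration.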

Test [4] addresses human AKT serine/threonine Kinase 1 (AKT1), AKT1 (gene 207) (UniProt P31749). Briefly: NVS_ENZ_hAKT1: NovaScreen (NVS) Enzymatic Assay for human AKT serine/threonine Kinase 1 (AKT1) (AID 2283138). The method, boiled down: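 Screening first at 25 uM (duplicate), with threshold-passing chemicals re-tested in concentration series to a 50 uM maximum. Kinase activity read by fluorescence with mobility-shift separation of substrate and product, 1 h after dosing, DMSO baseline.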

Test [5] deals with human Beta-secretase (BACE), BACE1 (gene 23621) (UniProt P56817). Briefly: NVS_ENZ_hBACE: NovaScreen (NVS) Enzymatic Assay for human Beta-secretase (BACE) (AID 2283140).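 Also: hits are inhibitors that reduce fluorescent substrate signal versus DMSO.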 The gist of the method:
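Enzyme from SF9 cells was incubated 1 hour with compound and fluorogenic substrate, activity read by fluorescence. Single-concentration duplicates at 25 uM preceded concentration-response follow-up; fitting relative to DMSO baseline.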

The target of another test is CDK2 (gene 1017) (UniProt P24941). The test is described as follows: NVS_ENZ_hCDK2: NovaScreen (NVS) Enzymatic Assay for human Cyclin-Cependent Kinase 2 (CDK2) (AID 2283144). The method, boiled down: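 Compounds screened in duplicate at 25 uM, then in singleton concentration-response to a maximum of 50 uM, against recombinant CDK2; kinase activity read 1 hr after dosing by fluorescence with mobility-shift separation of substrate and product.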

For test [6], the target named is human Casein Kinase 1-delta (CK1D), CSNK1D (gene 1453) (UniProt P48730). Briefly: NVS_ENZ_hCK1D: NovaScreen (NVS) Enzymatic Assay for human Casein Kinase 1-delta (CK1D) (AID 2283148). The gist of the method: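 Recombinant human CK1-delta, cell-free; fluorescent substrate with electrophoretic mobility-shift separation of product, read 1 h after dosing. Single 25 uM duplicate screen, then concentration-response up to 50 uM; loss of signal vs DMSO.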

In test [7] the target is human Colony Stimulating Factor 1 Receptor (CSF1R), CSF1R (gene 1436) (UniProt P07333). The test is described as follows: NVS_ENZ_hCSF1R: NovaScreen (NVS) Enzymatic Assay for human Colony Stimulating Factor 1 Receptor (CSF1R) (AID 2283150). The method, then: NVS_ENZ_hCSF1R is a biochemical, single-readout assay that uses extracted gene-proteins in a cell-free assay. Measurements were taken 1 hour after chemical dosing in a 384-well plate.NVS_ENZ_hCSF1R is one of one assay component(s) measured or calculated from the NVS_ENZ_hCSF1R assay. It is designed to make measurements of enzyme activity, a form of enzyme reporter, as detected with fluorescence intensity signals by Fluorescence and electrophoretic mobility shift technology.Data from the assay component NVS_ENZ_hCSF1R was analyzed into 1 assay endpoint. This assay endpoint, NVS_ENZ_hCSF1R, was analyzed in the positive analysis fitting direction relative to DMSO as the negative control and baseline of activity. Using a type of enzyme reporter, loss-of-signal activity can be used to understand changes in the enzymatic activity as they relate to the gene CSF1R. Furthermore, this assay endpoint can be referred to as a primary readout, because this assay has produced multiple assay endpoints where this one serves a enzymatic activity function. To generalize the intended target to other relatable targets, this assay endpoint is annotated to the kinase intended target family, where the subfamily is receptor tyrosine kinase. […]

The next test has as its target Caspase-3 (Homo sapiens) (UniProt P42574). Briefly: NVS_ENZ_hCASP3: NovaScreen (NVS) Enzymatic Assay for human Caspase 3 (CASP3) (AID 2283139). How it is done: (§1) NVS_ENZ_hCASP3 is a biochemical, single-readout assay that uses extracted gene-proteins from E. coli in a cell-free assay. Measurements were taken 1 hour after chemical dosing in a 96-well plate.NVS_ENZ_hCASP3 is one of one assay component(s) measured or calculated from the NVS_ENZ_hCASP3 assay. It is designed to make measurements of enzyme activity, a form of enzyme reporter, as detected with fluorescence intensity signals by Fluorescence technology.Data from the assay component NVS_ENZ_hCASP3 was analyzed into 1 assay endpoint. This assay endpoint, NVS_ENZ_hCASP3, was analyzed in the positive analysis fitting direction relative to DMSO as the negative control and baseline of activity. […] Furthermore, this assay endpoint can be referred to as a primary readout, because this assay has produced multiple assay endpoints where this one serves a enzymatic activity function. […]
(§2) Binding assays used specific radioligands (tritiated, iodinated) with non-radioactive competitive displacement ligands in agonist or antagonist protocols (as indicated) and various reference compounds and inhibitors to titrate specific binding to receptors and transporters. Most enzyme assays (CYPs, kinases, phosphatases, proteases, HDACs) used recombinant protein and specific substrates (fluorescence mostly, some colorimetric and radioactive) and inhibitors, followed by a biochemical separation of substrate and product. […]

Test [8] deals with human Caspase 8 (CASP8), CASP8 (gene 841) (UniProt Q14790). The test is described as follows: NVS_ENZ_hCASP8: NovaScreen (NVS) Enzymatic Assay for human Caspase 8 (CASP8) (AID 2283146). How it is done:
as §1, with “NVS_ENZ_hCASP8” for “NVS_ENZ_hCASP3”, “plate.NVS_ENZ_hCASP8” for “plate.NVS_ENZ_hCASP3”, “NVS_ENZ_hCASP8,” for “NVS_ENZ_hCASP3,”
as §2

The structures appear in SMILES notation. “And” between values parts separate entries of the source, which are not always exact repeats. Equal values may be shown once. Inconclusive results are not listed. Some structures have more than one record in an assay (separate samples or runs), and their calls can disagree. The source made the active and inactive calls. The calls were made as follows: active = hit-call score of the fitted dose curve at least 0.9, where 1 is the maximum; inconclusive = response in the unintended direction; inactive = score below 0.9.

human Dual Specificity Protein Phosphatase 3 (DUSP3), DUSP3 (gene 1845), sequence (P51452 whole entry, looked up): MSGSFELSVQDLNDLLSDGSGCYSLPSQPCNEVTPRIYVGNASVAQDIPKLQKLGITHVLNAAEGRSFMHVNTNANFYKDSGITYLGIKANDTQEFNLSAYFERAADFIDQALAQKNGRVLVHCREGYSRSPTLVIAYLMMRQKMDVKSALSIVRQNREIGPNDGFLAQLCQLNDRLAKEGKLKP
human Caspase 5 (CASP5), CASP5 (gene 838), sequence (P51878 whole entry, looked up): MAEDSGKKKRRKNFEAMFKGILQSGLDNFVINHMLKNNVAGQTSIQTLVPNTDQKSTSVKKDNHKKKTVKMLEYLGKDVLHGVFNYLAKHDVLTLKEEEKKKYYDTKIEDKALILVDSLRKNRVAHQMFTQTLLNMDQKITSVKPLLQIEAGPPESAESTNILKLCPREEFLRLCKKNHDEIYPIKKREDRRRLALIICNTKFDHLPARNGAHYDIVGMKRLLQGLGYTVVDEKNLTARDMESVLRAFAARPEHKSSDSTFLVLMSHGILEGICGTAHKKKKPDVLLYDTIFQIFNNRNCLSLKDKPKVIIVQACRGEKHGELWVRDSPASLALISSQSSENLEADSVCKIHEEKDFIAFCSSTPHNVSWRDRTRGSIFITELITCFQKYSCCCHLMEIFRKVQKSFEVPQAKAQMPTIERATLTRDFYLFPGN
human Beta-secretase (BACE), BACE1 (gene 23621), sequence (P56817 whole entry, looked up): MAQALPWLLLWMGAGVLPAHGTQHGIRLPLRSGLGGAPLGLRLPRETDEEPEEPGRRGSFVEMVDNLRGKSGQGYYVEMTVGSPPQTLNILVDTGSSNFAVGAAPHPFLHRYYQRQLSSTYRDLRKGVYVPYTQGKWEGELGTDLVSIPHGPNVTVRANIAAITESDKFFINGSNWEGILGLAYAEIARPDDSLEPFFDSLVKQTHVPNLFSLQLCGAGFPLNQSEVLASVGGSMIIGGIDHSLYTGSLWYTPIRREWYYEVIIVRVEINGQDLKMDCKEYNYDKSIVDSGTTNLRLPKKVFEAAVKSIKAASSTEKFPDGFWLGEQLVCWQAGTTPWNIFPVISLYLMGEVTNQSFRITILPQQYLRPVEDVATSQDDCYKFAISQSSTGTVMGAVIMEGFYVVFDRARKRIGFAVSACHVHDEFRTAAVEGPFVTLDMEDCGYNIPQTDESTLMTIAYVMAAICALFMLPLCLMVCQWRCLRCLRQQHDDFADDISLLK
human AKT serine/threonine Kinase 1 (AKT1), AKT1 (gene 207), sequence (P31749 whole entry, looked up): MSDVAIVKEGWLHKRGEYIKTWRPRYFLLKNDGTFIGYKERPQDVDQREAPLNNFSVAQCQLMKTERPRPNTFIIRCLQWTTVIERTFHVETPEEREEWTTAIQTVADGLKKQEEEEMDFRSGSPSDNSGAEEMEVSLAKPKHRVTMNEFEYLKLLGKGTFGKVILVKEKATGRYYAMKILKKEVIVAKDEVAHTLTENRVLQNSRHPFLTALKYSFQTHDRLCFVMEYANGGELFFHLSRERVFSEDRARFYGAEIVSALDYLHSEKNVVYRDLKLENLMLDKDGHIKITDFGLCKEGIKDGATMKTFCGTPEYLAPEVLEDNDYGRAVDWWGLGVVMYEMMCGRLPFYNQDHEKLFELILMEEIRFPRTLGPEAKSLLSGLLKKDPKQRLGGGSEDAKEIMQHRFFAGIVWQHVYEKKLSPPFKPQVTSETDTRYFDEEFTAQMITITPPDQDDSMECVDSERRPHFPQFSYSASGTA
human Casein Kinase 1-delta (CK1D), CSNK1D (gene 1453), sequence (P48730 whole entry, looked up): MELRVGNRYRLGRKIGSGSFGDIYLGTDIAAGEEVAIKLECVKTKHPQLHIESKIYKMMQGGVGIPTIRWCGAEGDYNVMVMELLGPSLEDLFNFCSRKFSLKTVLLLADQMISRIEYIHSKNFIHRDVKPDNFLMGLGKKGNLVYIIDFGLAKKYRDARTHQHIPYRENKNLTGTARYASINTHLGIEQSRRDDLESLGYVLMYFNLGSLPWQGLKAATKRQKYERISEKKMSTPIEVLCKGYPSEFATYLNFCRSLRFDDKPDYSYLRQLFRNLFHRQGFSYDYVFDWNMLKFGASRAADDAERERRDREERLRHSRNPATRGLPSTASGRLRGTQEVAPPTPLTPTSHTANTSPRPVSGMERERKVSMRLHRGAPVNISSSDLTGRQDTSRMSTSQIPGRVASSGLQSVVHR
human AKT serine/threonine Kinase 2 (AKT2), AKT2 (gene 208), sequence (P31751 whole entry, looked up): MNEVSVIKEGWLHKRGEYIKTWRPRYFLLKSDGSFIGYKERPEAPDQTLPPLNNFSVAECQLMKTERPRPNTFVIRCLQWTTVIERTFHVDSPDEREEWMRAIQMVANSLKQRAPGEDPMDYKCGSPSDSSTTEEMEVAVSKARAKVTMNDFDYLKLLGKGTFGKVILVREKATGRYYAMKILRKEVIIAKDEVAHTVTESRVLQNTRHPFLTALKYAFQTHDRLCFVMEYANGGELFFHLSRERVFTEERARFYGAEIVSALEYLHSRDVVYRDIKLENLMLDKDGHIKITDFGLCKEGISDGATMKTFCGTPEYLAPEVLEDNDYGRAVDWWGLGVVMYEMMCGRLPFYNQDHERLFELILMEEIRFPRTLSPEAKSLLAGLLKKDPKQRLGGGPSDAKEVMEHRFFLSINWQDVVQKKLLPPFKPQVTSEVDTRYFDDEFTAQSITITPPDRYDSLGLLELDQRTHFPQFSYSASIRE
Caspase-3 (Homo sapiens), sequence (P42574 whole entry, looked up): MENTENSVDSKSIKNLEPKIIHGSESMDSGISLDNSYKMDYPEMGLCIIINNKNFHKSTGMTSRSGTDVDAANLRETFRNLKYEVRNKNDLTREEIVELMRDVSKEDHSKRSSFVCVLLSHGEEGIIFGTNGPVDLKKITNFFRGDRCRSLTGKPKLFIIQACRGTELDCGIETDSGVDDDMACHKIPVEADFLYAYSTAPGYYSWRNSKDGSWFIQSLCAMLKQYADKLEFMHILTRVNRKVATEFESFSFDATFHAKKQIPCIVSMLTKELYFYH
human Caspase 8 (CASP8), CASP8 (gene 841), sequence (Q14790 whole entry, looked up): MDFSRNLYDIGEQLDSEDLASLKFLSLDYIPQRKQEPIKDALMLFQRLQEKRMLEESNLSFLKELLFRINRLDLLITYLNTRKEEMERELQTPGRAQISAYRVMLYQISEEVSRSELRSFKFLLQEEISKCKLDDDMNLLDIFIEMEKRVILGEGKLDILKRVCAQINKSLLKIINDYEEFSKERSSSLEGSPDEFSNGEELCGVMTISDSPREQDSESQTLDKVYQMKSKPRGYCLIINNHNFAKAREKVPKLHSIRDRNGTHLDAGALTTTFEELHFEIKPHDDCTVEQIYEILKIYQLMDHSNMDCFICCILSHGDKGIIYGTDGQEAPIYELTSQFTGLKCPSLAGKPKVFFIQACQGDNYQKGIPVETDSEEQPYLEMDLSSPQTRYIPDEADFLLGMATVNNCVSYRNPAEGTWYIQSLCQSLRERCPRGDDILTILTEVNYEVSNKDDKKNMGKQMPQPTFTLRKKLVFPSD
human Colony Stimulating Factor 1 Receptor (CSF1R), CSF1R (gene 1436), sequence (P07333 whole entry, looked up): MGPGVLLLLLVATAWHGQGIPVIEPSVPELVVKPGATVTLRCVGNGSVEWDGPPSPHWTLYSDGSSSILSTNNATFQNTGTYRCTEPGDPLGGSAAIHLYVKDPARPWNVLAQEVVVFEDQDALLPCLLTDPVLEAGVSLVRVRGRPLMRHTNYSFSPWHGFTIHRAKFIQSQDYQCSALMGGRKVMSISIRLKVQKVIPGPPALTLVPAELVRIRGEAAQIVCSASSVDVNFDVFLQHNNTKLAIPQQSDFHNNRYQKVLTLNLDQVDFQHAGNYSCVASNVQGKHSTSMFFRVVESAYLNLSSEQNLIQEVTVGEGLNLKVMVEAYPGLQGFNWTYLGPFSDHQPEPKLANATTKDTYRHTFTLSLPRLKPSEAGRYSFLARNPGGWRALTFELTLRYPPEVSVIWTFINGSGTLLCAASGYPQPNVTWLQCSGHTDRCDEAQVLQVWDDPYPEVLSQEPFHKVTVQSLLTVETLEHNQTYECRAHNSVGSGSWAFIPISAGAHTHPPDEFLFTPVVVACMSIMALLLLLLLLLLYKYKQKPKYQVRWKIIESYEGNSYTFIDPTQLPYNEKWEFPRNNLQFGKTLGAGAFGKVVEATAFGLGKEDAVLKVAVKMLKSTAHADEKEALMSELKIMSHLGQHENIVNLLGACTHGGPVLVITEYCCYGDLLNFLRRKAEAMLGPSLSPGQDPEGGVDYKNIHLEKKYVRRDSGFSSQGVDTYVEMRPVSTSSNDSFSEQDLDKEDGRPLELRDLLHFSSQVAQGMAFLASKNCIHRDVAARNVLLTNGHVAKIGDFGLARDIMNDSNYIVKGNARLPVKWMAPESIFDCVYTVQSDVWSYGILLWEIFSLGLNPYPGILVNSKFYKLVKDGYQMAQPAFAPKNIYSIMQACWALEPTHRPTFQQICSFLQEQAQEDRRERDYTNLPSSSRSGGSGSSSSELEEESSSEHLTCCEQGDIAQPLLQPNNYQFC

Turning to `CC/C=C\C#N`, in [1], the AC50 is 40.4 µM (active).

As for `CCCCCCCCOC(C)=O`, the AC50 in test [1] is 25 µM (active).

`C[C@]12CC[C@@H]3c4ccc(O)cc4CC[C@H]3[C@@H]1CC[C@@H]2O`: the call in [2] was inactive.

On to `NC(=O)NC(N)=O`, for which, in test [1], the AC50 is 25 µM (active).

`O=[N+]([O-])c1cc(N(CCO)CCO)ccc1NCCO`: the AC50 in test [3] was 8.66 µM (active).

Regarding `CC/C(=C(\c1ccccc1)c1ccc(OCCN(C)C)cc1)c1ccccc1`, in [4], the AC50 is 33.4 µM (active). The molecule was classed as inactive (in test [4]; in test [5]; in test [2]; in the test with CDK2 (gene 1017); in test [6]; in test [7]). Further, the molecule was classed as inactive in test [1].

Consider `CCCCOCCOCCO`, for which the call in the test with Caspase-3 (Homo sapiens) was inactive.

Turning to `O=C(c1ccc(OCCN2CCCCC2)cc1)c1c(-c2ccc(O)cc2)sc2cc(O)ccc12`, the call in test [4], in test [8] and in test [6] was inactive. Also, the concentration at half-maximal activity (AC50) in [5] is 15.3 µM (active); in [1] it was 12.6 µM (active).

Take `CC1=CC(C)C(C=O)C(C)C1` (stereo unspecified) (tested in a mixture with another compound): in [5], the outcome was inactive.

On to `O=C1OC2(c3ccc(O)cc3Oc3cc(O)ccc32)c2ccccc21`, for which the half-maximal activity concentration (AC50) was 7.41 µM (active) in test [5] and 23.6 µM (active) in [1].

With `CC(=O)CCC=C(C)CCC=C(C)C`, the molecule was classed as inactive in test [5].

With `C=C(C)C(N)=O`, the molecule was classed as inactive in test [4].

Take `Nc1ccc(N)c([N+](=O)[O-])c1`: the AC50 in test [3] was 8.68 µM (active) and 13.7 µM (active).

Take `C#C[C@]1(O)CC[C@H]2[C@@H]3CCc4cc(O)ccc4[C@H]3CC[C@@]21C`: the call in test [4] was inactive.
